This note sets out measurements from PubChem BioAssay (NCATS).

Where “and” joins values, the source holds several entries; their conditions need not be identical. Identical values can stand only once. Results filed as inconclusive are left out. Calls of active or inactive are those of the source. Calls come from the whole dose curve; as a rule, active = well fitted curve in the direction sought with a large enough effect; inconclusive = small, poorly fitted or top-dose-only effect, or another doubt; inactive = no such curve, though single readings can be large; an effect the other way counts as inactive or inconclusive.

Test [1] in a line: qHTS assay for measurement of the activity of small molecule inhibitors on Zika virus induced Caspase-3 activity in human iPSC derived neural progenitor cells (hNPCs) (AID 1224857). Note: nearly all actives have a fitted effect of over 65% in size. Note: potency is the fitted concentration of half-maximal effect. Put shortly:
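Cells were plated at 350 per well and grown 16 to 20 hours. Compound pretreatment lasted one hour, after which ZIKV (2 FFU/cell) was added for 6 hours. Percent inhibition was normalized between uninfected and infected controls.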
(In general: Quantitative high-throughput screening tests each substance at several concentrations.)

Test [2] can be described thus: qHTS assay for measurement of the activity of small molecule inhibitors on Zika virus induced Caspase-3 activity in human astrocytoma cells (AID 1224859). In outline: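 Percent inhibition of virus-induced caspase-3/7 signal is calculated against uninfected and ZIKV-infected control cells. Cells are SNB-19, infected at 2 FFU/cell for 6 h after 1 h compound exposure.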

Test [3] is described as follows: qHTS Screen of the MIPE 4.0 Collection Against Ewings Sarcoma (RDES) (AID 1259252). Note: nearly all actives have a fitted effect of over 35% in size. Note: potency is the fitted concentration of half-maximal effect. In outline: (§1)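 Compound titrations go onto adherent log-phase cells 4 h after seeding, incubate 48 h at 37C, then CellTiter-Glo luminescence reports viability relative to DMSO and cell-free controls.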
The nature of test [4]: qHTS Screen of the MIPE 4.0 Collection Against Ewings Sarcoma (TC71) (AID 1259253). Note: nearly all actives have a fitted effect of over 40% in size. Note: potency is the fitted concentration of half-maximal effect. Put shortly:
as §1

Test [5] is described as follows: qHTS Screen of the MIPE 4.0 Collection Against Ewings Sarcoma (EW8) (AID 1259255). Note: nearly all actives have a fitted effect of over 35% in size. Note: potency is the fitted concentration of half-maximal effect. Put shortly: as §1
Test [6] is described as follows: qHTS Screen of the MIPE 4.0 Collection Against Ewings Sarcoma (TC32) (AID 1259256). Note: nearly all actives have a fitted effect of over 45% in size. Note: potency is the fitted concentration of half-maximal effect. Put shortly: as §1
Test [7] in a line: Identifying Small Molecule Inhibitors of Pancreatic Cancer Stem Cells (SN12C, Adherent) (AID 1259358).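 Note: cell survival measured after 48 h of compound exposure.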 Note: potency is the fitted concentration of half-maximal effect. In outline:
(§2)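 Viability is scored by CellTiter-Glo luminescence 48 h after dosing, expressed as percent activity against vehicle and no-cell references. Spheroid formats rely on cells cultured 14 days in stem cell media beforehand.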

The nature of test [8]: Identifying Small Molecule Inhibitors of Pancreatic Cancer Stem Cells (Panc1, Spheroid) (AID 1259359).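 Note: potency is the fitted concentration of half-maximal effect; compound exposure lasted 48 h before reading.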 In outline: as §2

`C#Cc1cccc(Nc2ncnc3cc(OC)c(OCCCCCCC(=O)NO)cc23)c1`: the Potency entry in test [1] and in test [2] was “inactive” each time. The Potency in test [3] is 0.0209 µM (active); in test [4], 0.0743 µM (active); in test [5] it was 0.059 µM (active); in test [6] it was 0.0372 µM (active); in test [7], 14.8 µM (active).

For `Cc1ccc(S(=O)(=O)Nc2cc(Cl)ccc2C(=O)Nc2nc(-c3ccccc3)cs2)cc1`, the Potency result in test [1] and in test [2] was “inactive” throughout. Also, the Potency is 10.5 µM (active) in test [3]; 13.2 µM (active) in test [4]; 16.6 µM (active) in test [5]; 14.8 µM (active) in test [6]; 2.64 µM (active) in test [7].

Take `CN(C)CC=CC(=O)Nc1cc2c(Nc3ccc(F)c(Cl)c3)ncnc2cc1O[C@H]1CCOC1`: the Potency result in test [1] and in test [2] was “inactive” in each case. Also, the Potency in test [3] is 18.7 µM (active); in test [4] it was 16.6 µM (active); in test [5], 20.9 µM (active); in test [6], 16.6 µM (active); in test [8], 11.8 µM (active).

As for `CNC(=O)c1cc(Oc2ccc(NC(=O)Nc3cc(C(C)(C)C)nn3-c3ccc4ncccc4c3)c(F)c2)ccn1`, the Potency result in test [1] and in test [2] was “inactive” each time. The Potency was 20.9 µM (active) in test [3]; 16.6 µM (active) in test [4]; 18.7 µM (active) in test [5]; 20.9 µM (active) in test [6]; 13.2 µM (active) in test [8].

Regarding `Cc1cn(-c2cc(NC(=O)c3ccc(C)c(Nc4nccc(-c5cccnc5)n4)c3)cc(C(F)(F)F)c2)cn1`, the Potency result in test [1], in test [2], in test [3], in test [4], in test [5] and in test [6] was “inactive” in each case. Moreover, the Potency result in test [7] is “inactive”.

Consider `CCOc1cc2ncc(C#N)c(Nc3ccc(F)c(Cl)c3)c2cc1NC(=O)C=CCN(C)C`, for which the Potency entry in test [1] and in test [2] was “inactive” throughout. The Potency was 0.105 µM (active) in test [3]; 0.132 µM (active) in test [4]; 0.132 µM (active) in test [5]; 0.132 µM (active) in test [6]; 0.209 µM (active) in test [7]; 16.6 µM (active) in test [8].

Take `COc1cc(OC2CCN(C)CC2)ccc1Nc1ncc2c(n1)n(C1CCCC1)c(=O)n2C`: the Potency result in test [1] and in test [2] was “inactive” each time. Besides, the Potency is 9.35 µM (active) in test [3]; 4.69 µM (active) in test [4]; 7.43 µM (active) in test [5]; 4.69 µM (active) in test [6]; 16.6 µM (active) in test [7].

For the compound `Nc1nc(-c2nn(Cc3ccccc3F)c3ncccc23)nc(N)c1N1CCOCC1`, the Potency result in test [1], in test [2], in test [3], in test [4], in test [5] and in test [6] was “inactive” each time. Besides, the Potency entry in test [7] was “inactive”.

With `O=c1[nH]nc(Sc2ncc([N+](=O)[O-])s2)n1-c1ccc2c(c1)OCCO2`, the Potency in test [1] was 23.5 µM (active); in test [3] it was 7.43 µM (active); in test [4], 6.62 µM (active); in test [5], 2.96 µM (active); in test [6] it was 2.96 µM (active); in test [8] it was 5.26 µM (active). For the same compound, in test [2], the Potency entry was “inactive”.

Regarding `CCN1CCN(Cc2ccc(-c3cc4c(N[C@H](C)c5ccccc5)ncnc4[nH]3)cc2)CC1`, the Potency entry in test [1], in test [2] and in test [3] was “inactive” in each case. The Potency is 0.0053 µM (active) in test [4], 0.0332 µM (active) in test [5], 0.0148 µM (active) in test [6] and 23.5 µM (active) in test [7].

Consider `CC(C)(O)CCc1ccc(OCc2cc(-c3cccc(OC(F)F)c3)c3ncccc3c2)cc1`, for which the Potency entry in test [1], in test [2], in test [3], in test [4], in test [5] and in test [6] was “inactive” throughout. In addition, in test [7], the Potency entry was “inactive”.

`Cc1[nH]nc2ccc(-c3cncc(OC[C@@H](N)Cc4ccccc4)c3)cc12`: the Potency entry in test [1] and in test [2] was “inactive” each time. In addition, the Potency was 2.09 µM (active) in test [3]; 1.48 µM (active) in test [4]; 0.833 µM (active) in test [5]; 2.96 µM (active) in test [6]; 7.43 µM (active) in test [7]; 9.35 µM (active) in test [8].

Take `C=CCn1c(=O)c2cnc(Nc3ccc(N4CCN(C)CC4)cc3)nc2n1-c1cccc(C(C)(C)O)n1`: the Potency result in test [1] and in test [2] was “inactive” throughout. Moreover, the Potency was 0.264 µM (active) in test [3]; 0.332 µM (active) in test [4]; 0.0833 µM (active) in test [5]; 0.372 µM (active) in test [6]; 0.418 µM (active) in test [8].

On to `NC(=O)c1c(OCc2c(F)cc(Br)cc2F)nsc1NC(=O)NCCCCN1CCCC1`, for which the Potency entry in test [1] and in test [2] was “inactive” each time. For the same compound, the Potency in test [3] is 16.6 µM (active); in test [4], 18.7 µM (active); in test [5] it was 9.35 µM (active); in test [6], 14.8 µM (active); in test [7], 5.26 µM (active).

`O=C(NC1CCNCC1)c1[nH]ncc1NC(=O)c1c(Cl)cccc1Cl`: the Potency entry in test [1] and in test [2] was “inactive” in each case. Also, the Potency is 0.187 µM (active) in test [3]; 0.264 µM (active) in test [4]; 0.418 µM (active) in test [5]; 0.209 µM (active) in test [6]; 1.32 µM (active) and 1.05 µM (active) in test [8].

Regarding `CC(C)(C)c1cc(NC(=O)Nc2ccc(-c3cn4c(n3)sc3cc(OCCN5CCOCC5)ccc34)cc2)no1`, the Potency entry in test [1], in test [2], in test [3], in test [4], in test [5] and in test [6] was “inactive” each time. Moreover, the Potency result in test [7] was “inactive”.

`CC(=O)Nc1sc2c(c1-c1nc3ccccc3s1)CNC2`: the Potency entry in test [1], in test [2] and in test [7] was “inactive” in each case. Also, the Potency in test [3] was 16.6 µM (active); in test [4], 14.8 µM (active); in test [5], 16.6 µM (active); in test [6], 13.2 µM (active).
